Compounds with a hit are over-represented: about 2% of the library has one in this group of screens.
APOBEC3G inh = inhibitors of human APOBEC3G DNA deaminase. Q9HC16. recombinant A3G, ssDNA deamination FAM/TAMRA fluorescence. inhibition, % at 20 µM. 330,000 tested, 0.28% active. AID 493012;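 active means inhibition of at least 40% at 20 µM, with no more than 30% in the related APOBEC3A deaminase screen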;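 further: plate controls were DMSO wells with A3G for no effect and wells lacking A3G enzyme for full effect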
sPLA2-III inh = Inhibits HGIII-sPLA2 liposome hydrolysis, primary screen. QFRET BODIPY PC-A2 liposome hydrolysis, fluorescence. 370,000 tested, 0.56% active. Q9NZ20. AID 743126. inhibition, % at 12.2 µM;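 active means inhibition above mean plus 3 SD of compounds lying within the high and low control bounds, cut at about 19% in these data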;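 further: 0% = median of test compound wells and 100% = no enzyme DMSO wells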
Target sequence (Q9NZ20 whole entry, looked up): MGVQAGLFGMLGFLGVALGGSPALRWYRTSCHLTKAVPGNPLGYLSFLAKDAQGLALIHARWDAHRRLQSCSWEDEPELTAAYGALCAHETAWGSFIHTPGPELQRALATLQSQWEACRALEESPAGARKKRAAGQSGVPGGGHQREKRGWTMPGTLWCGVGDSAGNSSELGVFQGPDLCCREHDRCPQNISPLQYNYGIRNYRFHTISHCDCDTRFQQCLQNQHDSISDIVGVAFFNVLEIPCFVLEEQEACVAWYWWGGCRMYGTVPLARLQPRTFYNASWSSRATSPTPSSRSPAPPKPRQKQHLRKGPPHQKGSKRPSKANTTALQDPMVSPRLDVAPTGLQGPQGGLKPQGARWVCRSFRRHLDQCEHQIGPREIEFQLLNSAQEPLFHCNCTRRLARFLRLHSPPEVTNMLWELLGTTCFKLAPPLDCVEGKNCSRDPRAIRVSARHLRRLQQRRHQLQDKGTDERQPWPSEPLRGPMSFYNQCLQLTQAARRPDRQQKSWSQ
Fh CTSL1 inh = cathepsin L1 inhibition, PFM18AAP counter-screen. recombinant F. hepatica cathepsin L1, Z-Leu-Arg-MCA fluorescence. inhibition, % at 5.96 µM. 300,000 tested, 0.49% active. AID 1906;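 active means inhibition above the mean of all tested compounds plus 3 SD, set per screening campaign, cut at about 17% in these data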;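 further: 0% = plate median of test compound wells and 100% = 1 µM Z-Phe-Ala-diazomethylketone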
A3A deaminase = blocks human APOBEC3A ssDNA deamination; P31941; recombinant A3A, FAM/TAMRA ssDNA deamination fluorescence; inhibition, % at 20 µM; 330,000 tested, 0.41% active; AID 493011;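 active means at least 40% inhibition at 20 µM here, with at most 30% in a related deaminase screen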;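 further: plate controls were A3A with DMSO for no effect and wells lacking A3A enzyme for full effect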
NALP1 yeast inh = inhibitors of NALP1 inflammasome in yeast. S. cerevisiae NALP1/ASC/caspase-1 growth, X-gal OD620, 72 h. inhibition, % at 10 µM. 280,000 tested, 0.61% active. AID 2071; in the data active means inhibition mostly above about 24%, no sharp cut-off; inactive means mostly below about 32%
APOBEC3G confirm = confirmation of human APOBEC3G DNA deaminase inhibitors | shares compounds with APOBEC3G inh | recombinant A3G ssDNA deaminase, UDG/FAM-TAMRA fluorescence | inhibition, % at 20 µM | 890 tested, 72% active | AID 493152;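 active means inhibition reaching a set limit in any replicate at 20 µM, the limit being 80% of the first screen's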
UDG ctr A3G = counter-screen for APOBEC3G inhibitors: E. coli UDG | shares compounds with APOBEC3G inh | inhibition, % at 20 µM | 710 tested, under 10 active | UDG counterscreen, FAM/TAMRA oligo fluorescence;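 active means compounds giving 40% or more inhibition at 20 µM in any one of the three replicates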;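 further: plate controls were DMSO wells with UDG and oligo for no effect and DMSO wells lacking both for full effect; inhibitors lower the FAM signal released by uracil excision and alkaline cleavage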
Starred values were filed as active, the others as inactive.

CC(=O)Nc1ccc2c(=O)n(-c3ccccc3)sc2c1 was read as sPLA2-III inh 5.7.
For Cc1cc(NS(=O)(=O)c2ccc(NC(=O)Cc3ccc(Cl)c(Cl)c3)cc2)on1 the results were sPLA2-III inh -54.6.
Cc1ccc(-c2cc(C(=O)Nc3cccnc3)c3ccccc3n2)o1 was read as APOBEC3G inh 49.6*, sPLA2-III inh -14.3, Fh CTSL1 inh -1.4, A3A deaminase 25.0, NALP1 yeast inh 19.4, APOBEC3G confirm 36.3* and UDG ctr A3G -4.8.
COc1ccc([C@H]2OC(=O)C[C@@H]2C(=O)N2CCCCC2)cc1OC was read as sPLA2-III inh 0.1.
`N#CCC[C@@H]1CC[C@]2(CCCN(C(=O)C3CCCCC3)C2)O1` gave sPLA2-III inh 0.2.
For Cc1nnn(-c2nonc2N)c1C(=O)N/N=C/c1ccccc1O the results were APOBEC3G inh 44.3*, sPLA2-III inh 1.1, Fh CTSL1 inh -2.2, A3A deaminase 24.3, NALP1 yeast inh 31.2, APOBEC3G confirm 40.1* and UDG ctr A3G 3.2.
`CCc1ccc(N2CSC3=C(C#N)C(c4cccs4)CC(=O)N3C2)cc1` (centres undefined) gave APOBEC3G inh 49.2*, Fh CTSL1 inh 3.2, A3A deaminase 16.4, NALP1 yeast inh -2.7, APOBEC3G confirm 50.1* and UDG ctr A3G -2.0.
Screening CN(Cc1ccccc1)S(=O)(=O)c1cccc(C(=O)OCc2ccc(Oc3ccccc3)cc2)c1 returned sPLA2-III inh 6.7.
For COc1ccc(C2CC(=O)N3CN(c4ccc(C)c(Cl)c4)CSC3=C2C#N)cc1OC (centres undefined) the results were APOBEC3G inh 45.1*, sPLA2-III inh 9.4, Fh CTSL1 inh -3.1, A3A deaminase -2.5, NALP1 yeast inh 18.6, APOBEC3G confirm 18.6 and UDG ctr A3G -2.4.
COc1ccc(CC(=S)N2CCOCC2)cc1 was read as APOBEC3G inh 44.7*, sPLA2-III inh -2.7, Fh CTSL1 inh -1.4, A3A deaminase 2.3, NALP1 yeast inh 29.4, APOBEC3G confirm 41.5* and UDG ctr A3G -2.4.
Screening COc1ccc(NC(=O)CN(C)C(=O)c2cccc(S(=O)(=O)Nc3ccc(OC)cc3)c2)cc1 returned APOBEC3G inh 49.2*, sPLA2-III inh -16.2, Fh CTSL1 inh 0.4, A3A deaminase -2.2, APOBEC3G confirm -12.9 and UDG ctr A3G -0.6.
Screening CCOC(=O)c1sc(N)c(C(=O)Nc2ccccc2OC)c1C returned APOBEC3G inh 51.1*, sPLA2-III inh -2.4, Fh CTSL1 inh 0.7, A3A deaminase -0.6, NALP1 yeast inh 0.3, APOBEC3G confirm 67.3* and UDG ctr A3G -3.1.
Screening Cc1ccc(N=CC2=C(O)CC(c3ccco3)CC2=O)cc1 (centres undefined) returned APOBEC3G inh -3.8, sPLA2-III inh -3.4, Fh CTSL1 inh 3.8, A3A deaminase -3.1 and NALP1 yeast inh -2.3.
Screening N#Cc1cc(-c2ccccc2)[nH]c1-c1nccc2ccccc12 returned APOBEC3G inh 41.4*, sPLA2-III inh -4.3, Fh CTSL1 inh 10.8, A3A deaminase 2.2, NALP1 yeast inh 3.7 and APOBEC3G confirm 1.1.
`COC(=O)[C@]12C[C@H](CC(=O)NCC3CCCCC3)C(=O)N(Cc3ccco3)C1=C[C@H](C1CCCC1)O[C@@H]2C` gave sPLA2-III inh -6.7.
CCCCN(CCCC)C(=O)c1sc2nc(N3CCOCC3)c3c(c2c1N)CCCC3 was read as APOBEC3G inh 41.5*, sPLA2-III inh -2.2, Fh CTSL1 inh -3.4, A3A deaminase -1.1, NALP1 yeast inh 1.2, APOBEC3G confirm -9.6 and UDG ctr A3G -2.5.
`C#CC1(O)C2C=C(OC)C(=O)C1C(c1ccccc1)C2C` (centres undefined) gave sPLA2-III inh 5.8.
C=CCN(CC=C)C(=S)NC(=O)c1ccc(OC)cc1 was read as APOBEC3G inh -9.8, sPLA2-III inh 3.6, Fh CTSL1 inh 0.3, A3A deaminase -9.7 and NALP1 yeast inh 23.6.

Compound activity as filed in PubChem BioAssay.
